Measurements published in a collection of fitness landscapes (doi:10.1016/j.celrep.2020.107928).
The full ranking holds about 81,000 sequences; the median of “one-hybrid fitness for binding NBS DNA” is about -0.1, and the highest 2% start at about 0.36. Only a selection was taken, and the highest values are over-represented in it overall.

B1: Caulobacter ParB omega fusion; a variant is named by its letters at X, in order, B8GW30 (parent)
chain: MESVVVGEPGMSEGRRGLGRGLSALLGEVDAAPAQAPGEQLGGSREAPIEILQRNPDQPRRTFREEDLEDLSNSIREKGVLQPILVRPSPDTAGEYQIVAGERAWRAAQRAGLKTVPIMVRELDDLAVLEIGIIENVQRADLNVLEEALSYKVLMEKFERTQENIAQTIGKSXSHVANXMRLLXLPDEVQSYLVSGELTAXHARAIAAAADPVALAKQIIEGGLSVRETEALARKAPNLSAGKSKGGRPPRVKDTDTQALESDLSSVLGLDVSIDHRGSTGTLTITYATLEQLDDLCNRLTRGI

Variants of: B1
Assay: one-hybrid fitness for binding NBS DNA (the Noc-binding site; scaled: cognate 1, non-cognate 0); higher = stronger binding
Conditions: with NBS DNA site
How it was run: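 Pre- and post-selection plasmids were Illumina-sequenced, three replicate libraries were pooled, and any variant with under 10 reads was removed. The libraries were Caulobacter ParB with four specificity codons randomised, selected in E. coli USO through a HIS3 reporter whose site is 19 bp from the promoter. Cells grew 48 hours at 37°C on M9 without histidine, with 0.1 mM IPTG and 5 mM 3-AT. Fitness is the log change in variant-to-wild-type read ratio, rescaled against cognate and non-cognate.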
In the case of REYM, the “one-hybrid fitness for binding NBS DNA” value is reported as at most 0.2. For RFAG, the “one-hybrid fitness for binding NBS DNA” value was at most 0.2. QCYK was tested, and the “one-hybrid fitness for binding NBS DNA” value was at most 0.2. In the case of QARK, the “one-hybrid fitness for binding NBS DNA” value is reported as 0.37. For QMDK, the “one-hybrid fitness for binding NBS DNA” value was at most 0.2. In the case of QCRK, the “one-hybrid fitness for binding NBS DNA” value is reported as 0.478. In the case of QAYK, the “one-hybrid fitness for binding NBS DNA” value is reported as at most 0.2. QSYK was tested, and the “one-hybrid fitness for binding NBS DNA” value was at most 0.2. For QPRK, the “one-hybrid fitness for binding NBS DNA” value was at most 0.2. For QMRK, the “one-hybrid fitness for binding NBS DNA” value was 0.387. QMYK was tested, and the “one-hybrid fitness for binding NBS DNA” value was at most 0.2. In the case of QADK, the “one-hybrid fitness for binding NBS DNA” value is reported as at most 0.2. For QLRK, the “one-hybrid fitness for binding NBS DNA” value was 0.336. QSRK was tested, and the “one-hybrid fitness for binding NBS DNA” value was 0.376. With GVLR the “one-hybrid fitness for binding NBS DNA” value was at most 0.2. With WSLR the “one-hybrid fitness for binding NBS DNA” value was at most 0.2. LIRR was tested, and the “one-hybrid fitness for binding NBS DNA” value was at most 0.2. In the case of KRDL, the “one-hybrid fitness for binding NBS DNA” value is reported as at most 0.2. For YEVL, the “one-hybrid fitness for binding NBS DNA” value was at most 0.2. With QTYK the “one-hybrid fitness for binding NBS DNA” value was at most 0.2. For QTRK, the “one-hybrid fitness for binding NBS DNA” value was 0.546. With QKNK the “one-hybrid fitness for binding NBS DNA” value was at most 0.2. For QTDK, the “one-hybrid fitness for binding NBS DNA” value was at most 0.2. QKDK was tested, and the “one-hybrid fitness for binding NBS DNA” value was at most 0.2. With QKRK the “one-hybrid fitness for binding NBS DNA” value was 0.429. In the case of YNVR, the “one-hybrid fitness for binding NBS DNA” value is reported as at most 0.2. For VWSR, the “one-hybrid fitness for binding NBS DNA” value was at most 0.2. In the case of HGEV, the “one-hybrid fitness for binding NBS DNA” value is reported as at most 0.2. For TVPQ, the “one-hybrid fitness for binding NBS DNA” value was at most 0.2. For CGFR, the “one-hybrid fitness for binding NBS DNA” value was at most 0.2. For CGVE, the “one-hybrid fitness for binding NBS DNA” value was at most 0.2. With FGAR the “one-hybrid fitness for binding NBS DNA” value was 0.385. With NGAE the “one-hybrid fitness for binding NBS DNA” value was at most 0.2. CGYR was tested, and the “one-hybrid fitness for binding NBS DNA” value was at most 0.2. With CGAE the “one-hybrid fitness for binding NBS DNA” value was 0.595. In the case of CGAR, the “one-hybrid fitness for binding NBS DNA” value is reported as 0.441. For FGYR, the “one-hybrid fitness for binding NBS DNA” value was at most 0.2. FGFR was tested, and the “one-hybrid fitness for binding NBS DNA” value was at most 0.2. For ITGA, the “one-hybrid fitness for binding NBS DNA” value was at most 0.2. QREE was tested, and the “one-hybrid fitness for binding NBS DNA” value was at most 0.2. For CKNS, the “one-hybrid fitness for binding NBS DNA” value was at most 0.2. With ATHI the “one-hybrid fitness for binding NBS DNA” value was at most 0.2. YEAF was tested, and the “one-hybrid fitness for binding NBS DNA” value was at most 0.2. With WRNM the “one-hybrid fitness for binding NBS DNA” value was at most 0.2. In the case of TRHT, the “one-hybrid fitness for binding NBS DNA” value is reported as 0.364. LQMW was tested, and the “one-hybrid fitness for binding NBS DNA” value was at most 0.2. For YQHT, the “one-hybrid fitness for binding NBS DNA” value was at most 0.2. For QIGR, the “one-hybrid fitness for binding NBS DNA” value was 0.437. In the case of QIGS, the “one-hybrid fitness for binding NBS DNA” value is reported as 0.295. With QIGD the “one-hybrid fitness for binding NBS DNA” value was at most 0.2. With QCGR the “one-hybrid fitness for binding NBS DNA” value was 0.764. For QGGR, the “one-hybrid fitness for binding NBS DNA” value was at most 0.2. QPGR was tested, and the “one-hybrid fitness for binding NBS DNA” value was at most 0.2. For QSGR, the “one-hybrid fitness for binding NBS DNA” value was 0.547. In the case of QTGM, the “one-hybrid fitness for binding NBS DNA” value is reported as 0.3. In the case of QSGH, the “one-hybrid fitness for binding NBS DNA” value is reported as at most 0.2. QSGP was tested, and the “one-hybrid fitness for binding NBS DNA” value was at most 0.2. In the case of QTGG, the “one-hybrid fitness for binding NBS DNA” value is reported as 0.204. With QTGR the “one-hybrid fitness for binding NBS DNA” value was 0.813. For LCEP, the “one-hybrid fitness for binding NBS DNA” value was at most 0.2. GKTT was tested, and the “one-hybrid fitness for binding NBS DNA” value was at most 0.2. With LKMC the “one-hybrid fitness for binding NBS DNA” value was at most 0.2. In the case of WIPG, the “one-hybrid fitness for binding NBS DNA” value is reported as at most 0.2. With IPHT the “one-hybrid fitness for binding NBS DNA” value was at most 0.2. With YLLF the “one-hybrid fitness for binding NBS DNA” value was at most 0.2. With SHQN the “one-hybrid fitness for binding NBS DNA” value was at most 0.2. For LRKG, the “one-hybrid fitness for binding NBS DNA” value was at most 0.2. QQKR was tested, and the “one-hybrid fitness for binding NBS DNA” value was 1.1. For QQVH, the “one-hybrid fitness for binding NBS DNA” value was at most 0.2. QQKE was tested, and the “one-hybrid fitness for binding NBS DNA” value was 0.335. In the case of QQVD, the “one-hybrid fitness for binding NBS DNA” value is reported as at most 0.2. In the case of QQKL, the “one-hybrid fitness for binding NBS DNA” value is reported as 0.327. In the case of QQVR, the “one-hybrid fitness for binding NBS DNA” value is reported as 0.491. With AGDY the “one-hybrid fitness for binding NBS DNA” value was at most 0.2. In the case of GMLG, the “one-hybrid fitness for binding NBS DNA” value is reported as at most 0.2. For RCVE, the “one-hybrid fitness for binding NBS DNA” value was at most 0.2. For YVKV, the “one-hybrid fitness for binding NBS DNA” value was at most 0.2. In the case of QRRD, the “one-hybrid fitness for binding NBS DNA” value is reported as 0.356. QRRS was tested, and the “one-hybrid fitness for binding NBS DNA” value was 0.787. With QRWN the “one-hybrid fitness for binding NBS DNA” value was at most 0.2. With QRWP the “one-hybrid fitness for binding NBS DNA” value was at most 0.2. For QRYS, the “one-hybrid fitness for binding NBS DNA” value was 0.646. With QRRN the “one-hybrid fitness for binding NBS DNA” value was 0.547. For QRYD, the “one-hybrid fitness for binding NBS DNA” value was 0.222. QRWS was tested, and the “one-hybrid fitness for binding NBS DNA” value was 0.54. In the case of QRRP, the “one-hybrid fitness for binding NBS DNA” value is reported as 0.359. With QRYN the “one-hybrid fitness for binding NBS DNA” value was 0.319. In the case of QRYP, the “one-hybrid fitness for binding NBS DNA” value is reported as at most 0.2.
